{"source": "the antibiotic and cytotoxicity screens of Wong et al. (2023)", "note": "The whole screen tested about 39,000 compounds, of which about 3,300 (8.5%) were called active. This excerpt belongs to a sample that is enriched for actives."}
{"tested_on": "HepG2", "experiment": "cytotoxicity call (relative viability < 0.9)", "settings": "10 µM"}
{"compound": "CN(CCC[C@@H](O)c1cccnc1)[NH2+][O-]", "cytotoxicity call": "inactive"}
{"compound": "CNC(=O)CN1CCOCC12CCN(c1cc(OC)ncn1)CC2", "cytotoxicity call": "inactive"}
{"compound": "C/C(=C\\[C@@H](N)C(=O)O)CP(=O)(O)O", "cytotoxicity call": "inactive"}
{"compound": "CN1CC(CNC(=O)OCc2ccccc2)CC2c3cccc4c3c(cn4C)CC21", "note": "(stereo not given)", "cytotoxicity call": "active"}
{"compound": "Cl.NCC(O)c1ccc(O)cc1", "note": "(stereo not given)", "cytotoxicity call": "inactive"}
{"compound": "O=C1NC(=S)NC(=O)C1CN1CCOCC1", "cytotoxicity call": "inactive"}
{"compound": "CC1=C[C@H]2[C@]3(O)[C@H](C=C(CO)C[C@]2(O)C1=O)[C@H]1C(C)(C)[C@@]1(O)[C@H](O)[C@@H]3C", "cytotoxicity call": "inactive"}
{"compound": "C[C@@H]1CN([C@@H](C)CO)C(=O)CCCn2cc(nn2)CO[C@H]1CN(C)C(=O)Oc1ccc2ccccc2c1", "cytotoxicity call": "inactive"}
{"compound": "O[C@H]1C2CN3CCN(C2)CC1(c1ccccc1)C3", "cytotoxicity call": "inactive"}
{"compound": "C=C(C)C1Cc2c(ccc3c2OC2COc4cc(OC)c(OC)cc4C2C3=O)O1", "note": "(stereo not given)", "cytotoxicity call": "active"}
{"compound": "O=[N+]([O-])c1ccc([As](=O)(O)O)cc1", "note": "[listing 2 of 2 here]", "cytotoxicity call": "active"}
{"compound": "CC=C1CC(C)C(O)(CO)C(=O)OCC2=CCN3CCC(OC1=O)C23", "note": "(stereo not given)", "cytotoxicity call": "inactive"}
{"compound": "CC(C)=CCCC1(C)C=Cc2c(O)c3c(c(CC=C(C)C)c2O1)OC12C(=CC4CC1C(C)(C)OC2(CC=C(C)C(=O)O)C4=O)C3=O", "note": "(stereo not given)", "cytotoxicity call": "active"}
{"compound": "CN1CCOC[C@]2(CCCNC2)C1", "cytotoxicity call": "inactive"}
{"compound": "NC1=NC(=O)C2(CCNCC2)N1", "cytotoxicity call": "inactive"}
{"compound": "[N-]=[N+]=NCc1ccccc1C[C@]1(C(=O)N2CCCCC2)N=C(c2ccc(OCCCO)cc2)O[C@H]1c1ccccc1N=[N+]=[N-]", "cytotoxicity call": "active"}
{"compound": "N#C[C@@]12[C@H]3CC=C[C@@H]1N2CC3", "note": "(stereo not given in full)", "cytotoxicity call": "inactive"}
{"compound": "O=C(O)c1ccc(=O)[nH]c1", "cytotoxicity call": "inactive"}
{"compound": "COc1cc2c3cc1Oc1c(OC)c(OC)cc4c1C(Cc1cccc(c1)Oc1ccc(c(O)c1)CC3N(C)CC2)N(C)CC4.Cl.Cl", "note": "(stereo not given)", "cytotoxicity call": "active"}
{"compound": "COC(=O)C[C@@H]1CC[C@@H]2NC[C@H](O)COC[C@H]2O1", "cytotoxicity call": "inactive"}
{"compound": "Oc1cc(Cl)ccc1Oc1ccc(Cl)cc1Cl", "note": "[listing 2 of 2 here]", "cytotoxicity call": "active"}
{"compound": "NC[C@H](CC(=O)O)c1ccc(Cl)cc1", "cytotoxicity call": "inactive"}
{"compound": "CS(=O)(=O)c1ccc(C(=O)C2C(=O)CCCC2=O)c([N+](=O)[O-])c1", "cytotoxicity call": "inactive"}
{"compound": "CCOP(=S)(OCC)SCSP(=S)(OCC)OCC", "cytotoxicity call": "inactive"}
{"compound": "Cc1csc(CCN)n1", "cytotoxicity call": "inactive"}
{"compound": "COc1ccc2c(c1O)-c1c(OC)c(OC)cc3c1C(C2)N(C)CC3", "note": "(stereo not given)", "cytotoxicity call": "inactive"}
{"compound": "O=C1[O][SbH]23[O]C(=O)C([O]2)C2[O][SbH]4([O]C(=O)C([O]4)C1[O]3)[O]C2=O", "cytotoxicity call": "active"}
{"compound": "CCCCCCCCCC(=O)O[C@@H]1[C@@H](C)[C@]2(O)[C@@H](C=C(CO)C[C@]3(O)C(=O)C(C)=C[C@@H]23)[C@@H]2C(C)(C)[C@@]12OC(=O)CCCCCCCCC", "cytotoxicity call": "active"}
{"compound": "O=C(NCc1ccccc1)[C@H]1C[C@H]2CNC[C@H]1O2", "cytotoxicity call": "inactive"}
{"compound": "COc1ccc(C[C@@H](N)c2ccc(C)cn2)cc1OC", "cytotoxicity call": "inactive"}
{"compound": "CN1CC(=O)N(c2cccnc2)C[C@]12CCNC2", "cytotoxicity call": "inactive"}
{"compound": "Nc1ccccc1N1CCNCC1", "cytotoxicity call": "inactive"}
{"compound": "NNc1ccn([C@H]2O[C@@H](CO)[C@@H](O)[C@@H]2O)c(=O)n1", "cytotoxicity call": "inactive"}
{"compound": "CC[C@@H](C(=O)[C@@H](C)[C@@H](O)[C@H](C)[C@@H]1O[C@@H]([C@@H](CC)C(=O)O)CC[C@@H]1C)[C@H]1O[C@]2(C=C[C@@H](O)[C@]3(CC[C@@](C)([C@H]4CC[C@](O)(CC)[C@H](C)O4)O3)O2)[C@H](C)C[C@@H]1C", "cytotoxicity call": "inactive"}
{"compound": "NC[C@@H](O)c1ccc(Br)cc1", "cytotoxicity call": "inactive"}
{"compound": "O.O=P1(N(CCCl)CCCl)NCCCO1", "note": "(stereo not given)", "cytotoxicity call": "inactive"}
{"compound": "COC(=O)C[C@](O)(CCC(C)(C)O)C(=O)O[C@@H]1C(OC)=C[C@]23CCCN2CCc2cc4c(cc2[C@H]13)OCO4", "cytotoxicity call": "active"}
{"compound": "CCC1CN2CCC1CC2C(O)c1ccnc2ccc(OC)cc12", "note": "(stereo not given)", "cytotoxicity call": "active"}
{"compound": "CCCCC1C(=O)NC(=S)NC1=O", "cytotoxicity call": "inactive"}
{"compound": "CN1CCc2cc3c(cc2[C@@H]1O)OCO3", "cytotoxicity call": "inactive"}
{"compound": "CC(=O)Nc1ccc(CCN)cc1", "cytotoxicity call": "inactive"}
{"compound": "N[C@@]1(C(=O)O)CC[C@H](C(=O)O)C1", "cytotoxicity call": "inactive"}
{"compound": "C[C@@H]1CN([C@H](C)CO)C(=O)c2c(c3ccccc3n2C)-c2ccccc2CO[C@H]1CN(C)C(=O)Oc1ccccc1", "cytotoxicity call": "inactive"}
{"compound": "O=C([C@H]1CCCO1)N1CCCN2CCC[C@H]2C1", "cytotoxicity call": "inactive"}
{"compound": "CCC(C(N)=O)N1CCCC1=O", "note": "(stereo not given)", "cytotoxicity call": "inactive"}
{"compound": "Cc1c(N)nc([C@H](CC(N)=O)NC[C@@H](N)C(N)=O)nc1C(=O)N[C@H](C(=O)N[C@@H](C)[C@H](O)[C@@H](C)C(=O)N[C@@H](C(=O)NCCc1nc(-c2nc(C(=O)NCCC[S+](C)C)cs2)cs1)[C@@H](C)O)[C@@H](O[C@H]1O[C@H](CO)[C@H](O)[C@@H](O)[C@H]1O[C@H]1O[C@H](CO)[C@@H](O)[C@H](OC(N)=O)[C@@H]1O)c1cnc[nH]1", "cytotoxicity call": "inactive"}
{"compound": "CN1C[C@@H]2C[C@H](C(=O)Nc3cccnc3)[C@@H](C1)O2", "cytotoxicity call": "inactive"}
{"compound": "C=CC=CCC1=C(C)C(OC(=O)C2C(C=C(C)C)C2(C)C)CC1=O", "note": "(stereo not given)", "cytotoxicity call": "inactive"}
{"compound": "C[C@@H]1CN([C@H](C)CO)C(=O)CCCn2nncc2CO[C@H]1CN(C)C(=O)Oc1ccc2ccccc2c1", "cytotoxicity call": "inactive"}
{"compound": "CC(=O)O.Cc1cc2c(C(C)C)c(O)c(O)c(C=O)c2c(O)c1-c1c(C)cc2c(C(C)C)c(O)c(O)c(C=O)c2c1O", "cytotoxicity call": "inactive"}
{"compound": "O=[N+]([O-])c1cc([As](=O)(O)O)ccc1O", "cytotoxicity call": "inactive"}
{"compound": "CCC(C)C1OC2(C=CC1C)CC1CC(CC=C(C)C(OC3CC(OC)C(OC4CC(OC)C(O)C(C)O4)C(C)O3)C(C)C=CC=C3COC4C(O)C(C)=CC(C(=O)O1)C34O)O2", "note": "(stereo not given) [ABAMECTIN (avermectin B1a shown) ]", "cytotoxicity call": "active"}
{"compound": "Cc1ccc(OC(=O)N(C)C[C@@H]2OCc3ccccc3-c3c(n(C)c4ccccc34)C(=O)N([C@@H](C)CO)C[C@@H]2C)cc1", "cytotoxicity call": "inactive"}
{"compound": "O=[N+]([O-])c1cc(O)c(O)c([N+](=O)[O-])c1", "cytotoxicity call": "inactive"}
{"compound": "O=[N+]([O-])OC1COC2C(O[N+](=O)[O-])COC12", "note": "(stereo not given)", "cytotoxicity call": "inactive"}
{"compound": "Cc1cccc(Cc2cnc[nH]2)c1C", "cytotoxicity call": "inactive"}
{"compound": "CCCN1CC(CSC)CC2c3cccc4[nH]cc(c34)CC21.CS(=O)(=O)O", "note": "(stereo not given)", "cytotoxicity call": "inactive"}
{"compound": "CO[C@@H]1C[C@@H](C[C@H]2CC[C@H](C)[C@H]([C@@H](C)C(=O)O)O2)O[C@]2(O[C@](C)([C@H]3CC[C@@](C)([C@H]4O[C@@H]([C@H]5O[C@@](O)(CO)[C@H](C)C[C@@H]5C)C[C@@H]4C)O3)C[C@H]2C)[C@@H]1C", "cytotoxicity call": "active"}
{"compound": "COc1cccc2c1C(=O)c1c(O)c3c(c(O)c1C2=O)C[C@@](O)(C(=O)CO)C[C@@H]3O[C@H]1C[C@H](N2CCO[C@H](OC)C2)[C@H](O)[C@H](C)O1", "cytotoxicity call": "active"}
{"compound": "C[C@H](O)[C@@]12[C@H]3CC=C[C@@H]1N2CC3", "note": "(stereo not given in full)", "cytotoxicity call": "inactive"}
{"compound": "COC(=O)[C@]1(Cc2ccccc2CN=[N+]=[N-])N=C(c2ccc(OCCCO)cc2)O[C@@H]1c1ccccc1CN=[N+]=[N-]", "cytotoxicity call": "active"}
{"compound": "CCn1nnnc1N", "cytotoxicity call": "inactive"}
{"compound": "O=S(=O)(N[C@H]1CCO[C@]2(CCNC2)C1)C1CC1", "cytotoxicity call": "inactive"}
{"compound": "CO[C@H]1[C@@H](O)[C@@H](O[C@H]2CC[C@]3(C=O)[C@@H]4[C@@H](CC[C@]3(O)C2)[C@@]2(O)CC[C@H](C3=CC(=O)OC3)[C@@]2(C)C[C@H]4OC(C)=O)O[C@@H](C)[C@@H]1OC(C)=O", "cytotoxicity call": "inactive"}
{"compound": "O=C1CO[C@H]2CNC[C@@H]2N1CC1CCCC1", "cytotoxicity call": "inactive"}
{"compound": "Oc1cc(Cl)ccc1Oc1ccc(Cl)cc1Cl", "note": "[listing 1 of 2 here]", "cytotoxicity call": "inactive"}
{"compound": "C[C@@H]1CN([C@H](C)CO)C(=O)CCCn2cc(nn2)CO[C@H]1CN(C)C(=O)Oc1cccc2ccccc12", "cytotoxicity call": "inactive"}
{"compound": "CC(=O)N1CCCC[C@]12CCNC2", "cytotoxicity call": "inactive"}
{"compound": "CC(C)NC(=O)[C@H]1CCS(=O)(=O)[C@H]2CNC[C@@H]12", "cytotoxicity call": "inactive"}
{"compound": "COC(=O)[C@@]1(Cc2ccccc2CN=[N+]=[N-])N=C(c2ccc(OCCCO)cc2)O[C@H]1c1ccccc1CN=[N+]=[N-]", "cytotoxicity call": "inactive"}
{"compound": "CCC1C2CC3C4N(C)c5ccccc5C45CC(C2C5O)N3C1O", "note": "(stereo not given)", "cytotoxicity call": "inactive"}
{"compound": "CN1CCN([C@@H](CN)c2ccc3c(c2)OCO3)CC1", "cytotoxicity call": "inactive"}
{"compound": "COCCC(=O)N1C[C@H]2CCN[C@H]2C1", "cytotoxicity call": "inactive"}
{"compound": "OCC(Br)(Br)Br", "cytotoxicity call": "inactive"}
{"compound": "NCC[C@H]1COc2ccccc2O1", "cytotoxicity call": "inactive"}
{"compound": "C[C@@]1(O)[C@H](O)[C@@H](CO)O[C@H]1n1ccc2c(N)ncnc21", "cytotoxicity call": "inactive"}
{"compound": "COc1ccc2cc(CCN)c(=O)[nH]c2c1", "cytotoxicity call": "inactive"}
{"compound": "COc1cc2c(c(OC)c1OC)-c1ccc(OC)c(=O)cc1C(NC(C)=O)CC2", "note": "(stereo not given)", "cytotoxicity call": "active"}
{"compound": "c1ccc2cc3c(cc2c1)-c1cccc2cccc-3c12", "cytotoxicity call": "active"}
{"compound": "Cc1cc(C2=NO[C@](c3cc(Cl)cc(Cl)c3)(C(F)(F)F)C2)ccc1C(=O)NCC(=O)NCC(F)(F)F", "cytotoxicity call": "inactive"}
{"compound": "NC1(c2cccc(Cl)c2)CC1", "cytotoxicity call": "inactive"}
{"compound": "O=[N+]([O-])c1ccc([As](=O)(O)O)cc1", "note": "[listing 1 of 2 here]", "cytotoxicity call": "inactive"}
{"compound": "O=C1NCN(c2ccccc2)C12CCNCC2", "cytotoxicity call": "inactive"}
{"compound": "Cc1ccc(OC(=O)N(C)C[C@@H]2OCc3ccccc3-c3c(n(C)c4ccccc34)C(=O)N([C@H](C)CO)C[C@@H]2C)cc1", "cytotoxicity call": "inactive"}
{"compound": "CCC(c1cccc(O)c1)C(C)CN(C)C.Cl", "note": "(stereo not given)", "cytotoxicity call": "inactive"}
{"compound": "NCC1(c2ccc(Cl)cc2)CC1", "cytotoxicity call": "inactive"}
{"compound": "C[C@H]1CN([C@@H](C)CO)C(=O)c2c(c3ccccc3n2C)-c2ccccc2CO[C@@H]1CN(C)C(=O)Oc1ccccc1", "cytotoxicity call": "inactive"}
{"compound": "Cl.c1ccc2c(c1)OCC(C1=NCCN1)O2", "note": "(stereo not given)", "cytotoxicity call": "active"}
{"compound": "C=CCN1CCC23c4c5ccc(O)c4OC2C(=O)CCC3(O)C1C5.Cl", "note": "(stereo not given)", "cytotoxicity call": "inactive"}
{"compound": "Cc1[nH]c2ccc(O)cc2c1CCN", "cytotoxicity call": "inactive"}
